# Data: PubChem BioAssay
# Calls of active or inactive are those of the source. Unless noted, how the calls were made is not given here.
# Legend:
# [1] = test system: Wnt5a (protein binding on small-molecule microarray); experiment: Wnt5a binders on small-molecule microarray, primary screen, biophysical, 635/667 nm fluorescence (AID 1142); settings: 635 nm fluorescence, higher = more signal;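 further: fluorescence read at 667 nm with signal to noise per printed feature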
# [2] = cell viability in Huh7 cells, primary screen, cytotoxicity control for HCV replication inhibitor project, CellTiter-Glo luminescence, basal, 48 h (AID 1143); settings: Huh7 HCV replicon, higher = more signal, called active from +8 up or from −8 down;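 further: Huh7 hepatoma cells carrying a hepatitis C replication reporter with no stimulus; test concentration not given here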
# [3] = P. aeruginosa biofilm formation inhibitors, primary screen, PAO1 strain, BacTiter-Glo luminescence, LB-PBS (AID 1144); settings: 12 h, higher = more signal
# [4] = CREB reporter modulators without forskolin, primary screen, cell-based, PC12, CRE-LacZ reporter, unstimulated (AID 1145); settings: no forskolin, luminescence, 4.5 h, higher = more signal, called active from +8 up or from −8 down
# [5] = CREB reporter modulators under forskolin, primary screen, cell-based, PC12, CRE-LacZ reporter, forskolin-stimulated (AID 1146); settings: luminescence, 4.5 h, higher = more signal, called active from +8 up or from −8 down;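 further: PC12 cells with 6xCRE LacZ reporter stimulated by forskolin 10 µM; beta-galactosidase reporter signal reflecting CREB driven transcription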
# [6] = molecular target: Streptavidin (Streptomyces avidinii) (UniProt P22629); experiment: streptavidin binders on small-molecule microarray, primary screen, artefact control for SMM compound annotation, biophysical, 635/667 nm fluorescence (AID 1147); settings: streptavidin binding, higher = more signal;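 further: signal reflects streptavidin binding to arrayed compounds as a control protein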
# [7] = small-molecule binders of probe aInhba, primary screen, biochemical, small-molecule microarray, 635/667 nm fluorescence (AID 1148); settings: higher = more signal;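 further: score merges 667nm spot fluorescence with signal-to-noise for antibody binding to printed compounds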
# [8] = molecular target: Torsin-1A (Homo sapiens) (UniProt O14656); experiment: torsin A binders from cell lysate, primary screen, small-molecule microarray, wild-type, 635/667 nm (AID 1149); settings: COS7 hTOR1A-WT lysate, 635 nm fluorescence, higher = more signal
# [9] = molecular target: Torsin-1A (Homo sapiens) (UniProt O14656); experiment: small-molecule binders of mutant TOR1A in lysate, primary screen, cell lysate, small-molecule microarray, COS7 lysate, 635/667 nm fluorescence (AID 1150); settings: COS7 hTOR1A mutant lysate, 635 nm fluorescence, higher = more signal;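 further: score pools 667 nm emission and signal to noise measuring lysate protein binding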
# [10] = test system: Sonic hedgehog protein (Shh); experiment: small-molecule binders of Shh protein, primary screen, biochemical, small-molecule microarray, 635/667 nm fluorescence (AID 1151); settings: small-molecule microarray binding, 635 nm fluorescence; higher = more signal;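 further: Shh protein binding to compounds spotted on small-molecule microarray slides; score combines spot fluorescence intensity with signal-to-noise across triplicate slides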
# Sequence of Torsin-1A (Homo sapiens) (O14656 whole entry, looked up): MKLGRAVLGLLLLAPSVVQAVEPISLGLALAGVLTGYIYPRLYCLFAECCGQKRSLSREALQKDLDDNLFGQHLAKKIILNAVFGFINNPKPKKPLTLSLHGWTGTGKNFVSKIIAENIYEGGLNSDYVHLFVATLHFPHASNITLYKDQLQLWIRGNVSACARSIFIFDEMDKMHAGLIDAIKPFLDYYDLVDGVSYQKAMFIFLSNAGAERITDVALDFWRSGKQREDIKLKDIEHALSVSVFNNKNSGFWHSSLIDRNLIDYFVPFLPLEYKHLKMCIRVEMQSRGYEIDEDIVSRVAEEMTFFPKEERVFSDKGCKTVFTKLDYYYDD
# Sequence of Streptavidin (Streptomyces avidinii) (P22629 whole entry, looked up): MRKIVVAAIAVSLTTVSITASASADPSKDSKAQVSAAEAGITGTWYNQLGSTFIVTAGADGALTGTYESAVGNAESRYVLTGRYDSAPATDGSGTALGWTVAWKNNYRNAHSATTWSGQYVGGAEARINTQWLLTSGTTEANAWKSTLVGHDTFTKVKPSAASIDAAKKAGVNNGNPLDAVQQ
smiles,measurement,setting,value
CC(C)(C)OC(=O)CC[C@]1(C(=O)N2CCOCC2)N=C(c2ccc(OCCCO)cc2)O[C@H]1c1ccccc1N=[N+]=[N-],composite z-score,[1],0.846
same,z-score,[2],-0.884 (inactive)
same,z-score,[3],1.17 (inactive)
same,z-score,[4],1.31 (inactive)
same,z-score,[5],-1.4 (inactive)
same,composite z-score,[6],1.42
same,composite z-score,[7],0.236
same,composite z-score,[8],0.64
same,composite z-score,[9],1.7
same,composite z-score,[10],-0.371
C=CCOC(=O)[C@H]1[C@@H]2C(=O)O[C@@H](c3ccccc3)[C@@H](c3ccccc3)N2[C@@H](c2ccc(OCCOC(=O)[C@H]3C[C@H]4C(=O)N[C@@H](CCCCNC(C)=O)C(=O)N4[C@H]3c3cccc(OCCO)c3)cc2)[C@]12C(=O)Nc1ccccc12,composite z-score,[1],0.791
same,z-score,[2],-1.1 (inactive)
same,z-score,[3],-0.292 (inactive)
same,z-score,[4],-1.08 (inactive)
same,z-score,[5],-0.908 (inactive)
same,composite z-score,[6],-0.365
same,composite z-score,[7],-0.21
same,composite z-score,[8],0.983
same,composite z-score,[9],0.934
same,composite z-score,[10],2.07
[N-]=[N+]=NCc1ccccc1C[C@]1(C(=O)N2CCCCC2)N=C(c2ccc(OCCCO)cc2)O[C@H]1c1ccccc1N=[N+]=[N-],composite z-score,[1],0.0151
same,z-score,[2],-5.01 (inactive)
same,z-score,[3],-0.799 (inactive)
same,z-score,[4],-0.333 (inactive)
same,z-score,[5],-1.69 (inactive)
same,composite z-score,[6],1.46
same,composite z-score,[7],0.127
same,composite z-score,[8],0.333
same,composite z-score,[9],1.03
same,composite z-score,[10],-0.27
COCCOC(=O)N1C(=O)[C@@]2(c3cc(C#Cc4ccc(OC)cc4)ccc31)[C@H](c1ccc(O)cc1)N1[C@H](c3ccccc3)[C@H](c3ccccc3)OC(=O)[C@H]1[C@@H]2C(=O)N1CCc2cc(OC)c(OC)cc2C1,composite z-score,[1],0.164
same,z-score,[2],-1.93 (inactive)
same,z-score,[3],-1.57 (inactive)
same,z-score,[4],-1.42 (inactive)
same,z-score,[5],-0.397 (inactive)
same,composite z-score,[6],1.25
same,composite z-score,[7],0.0317
same,composite z-score,[8],0.807
same,composite z-score,[9],0.964
same,composite z-score,[10],0.643
C=C(CCCC)/C(=C/C[C@@H](OC(=O)c1ccncc1)c1ccc(OCCO)cc1)c1cc(C(=O)OC)ccc1OC,composite z-score,[1],-0.109
same,z-score,[2],-1.43 (inactive)
same,z-score,[3],-0.0194 (inactive)
same,z-score,[4],2.32 (inactive)
same,z-score,[5],1.99 (inactive)
same,composite z-score,[6],0.378
same,composite z-score,[7],-0.128
same,composite z-score,[8],0.0383
same,composite z-score,[9],0.111
same,composite z-score,[10],1.41
CC(C)[Si](C#Cc1ccc(Oc2ccccc2)cc1)(O[Si](C#Cc1ccc(Oc2ccccc2)cc1)(C(C)C)C(C)C)C(C)C,composite z-score,[1],0.253
same,z-score,[2],0.479 (inactive)
same,z-score,[3],-0.614 (inactive)
same,z-score,[4],0.6 (inactive)
same,z-score,[5],-0.378 (inactive)
same,composite z-score,[6],-0.286
same,composite z-score,[7],0.0403
same,composite z-score,[8],0.567
same,composite z-score,[9],0.514
same,composite z-score,[10],1.05
C=CC[C@]1(C(=O)NCCCOC)N=C(c2ccc(OCCCO)cc2)O[C@H]1c1ccccc1CN=[N+]=[N-],composite z-score,[1],1.11
same,z-score,[2],-1.34 (inactive)
same,z-score,[3],0.162 (inactive)
same,z-score,[4],1.49 (inactive)
same,z-score,[5],-1.41 (inactive)
same,composite z-score,[6],0.828
same,composite z-score,[7],0.149
same,composite z-score,[8],0.883
same,composite z-score,[9],0.749
same,composite z-score,[10],-0.0138
CC(C)NC(=O)[C@@]1(C)c2ccccc2C(=O)N(Cc2cc(C(F)(F)F)cc(C(F)(F)F)c2)[C@H]1c1ccc(CO)cc1,composite z-score,[1],-0.533
same,z-score,[2],-3.78 (inactive)
same,z-score,[3],1.03 (inactive)
same,z-score,[4],0.648 (inactive)
same,z-score,[5],-0.405 (inactive)
same,composite z-score,[6],-0.417
same,composite z-score,[7],-0.269
same,composite z-score,[8],-0.979
same,composite z-score,[9],-0.723
same,composite z-score,[10],-0.328
O=C(CS)NCCCCCCNC(=O)[C@@H]1C[C@@H]2C(=O)NCC(=O)N2[C@@H]1c1cccc(OCCO)c1,composite z-score,[1],0.136
same,z-score,[2],0.429 (inactive)
same,z-score,[3],-0.865 (inactive)
same,z-score,[4],-0.252 (inactive)
same,z-score,[5],-0.695 (inactive)
same,composite z-score,[6],0.0478
same,composite z-score,[7],-0.613
same,composite z-score,[8],1.29
same,composite z-score,[9],1.28
same,composite z-score,[10],0.88
C=CCNC(=O)[C@H]1[C@@H]2C(=O)O[C@@H](c3ccccc3)[C@@H](c3ccccc3)N2[C@@H](c2ccccc2OCCO)[C@]12C(=O)Nc1ccc(C#CCCO)cc12,composite z-score,[1],0.805
same,z-score,[2],-3.21 (inactive)
same,z-score,[3],0.481 (inactive)
same,z-score,[4],-0.141 (inactive)
same,z-score,[5],4.71 (inactive)
same,composite z-score,[6],-0.378
same,composite z-score,[7],-0.0944
same,composite z-score,[8],-0.897
same,composite z-score,[9],-0.202
same,composite z-score,[10],-0.322
[N-]=[N+]=Nc1ccccc1[C@@H]1OC(c2ccc(OCCCO)cc2)=N[C@]1(Cc1ccccc1)C(=O)N1CCOCC1,composite z-score,[1],0.546
same,z-score,[2],-3.97 (inactive)
same,z-score,[3],0.617 (inactive)
same,z-score,[4],1.56 (inactive)
same,z-score,[5],-1.42 (inactive)
same,composite z-score,[6],1.35
same,composite z-score,[7],0.0658
same,composite z-score,[8],0.311
same,composite z-score,[9],0.58
same,composite z-score,[10],-0.3
C=CCOC(=O)[C@H]1[C@@H]2C(=O)O[C@@H](c3ccccc3)[C@@H](c3ccccc3)N2[C@@H](c2ccc(OCCOC(=O)[C@@H]3C[C@@H]4C(=O)N[C@@H](CC(C)C)C(=O)N4[C@@H]3c3ccc(O)cc3)cc2)[C@]12C(=O)Nc1ccccc12,composite z-score,[1],0.384
same,z-score,[2],-1.37 (inactive)
same,z-score,[3],-1.04 (inactive)
same,z-score,[4],-0.541 (inactive)
same,z-score,[5],0.0707 (inactive)
same,composite z-score,[6],0.359
same,composite z-score,[7],0.0442
same,composite z-score,[8],0.941
same,composite z-score,[9],0.95
same,composite z-score,[10],2.08
O=C1C2C=CC(C(O)c3cccc4ccccc34)N(Nc3ccccc3F)C2C(=O)N1c1ccccc1 (stereo not given),composite z-score,[1],0.115
same,z-score,[2],-0.586 (inactive)
same,z-score,[3],-0.732 (inactive)
same,z-score,[4],-0.62 (inactive)
same,z-score,[5],0.276 (inactive)
same,composite z-score,[6],1.66
same,composite z-score,[7],0.103
same,composite z-score,[8],1.44
same,composite z-score,[9],0.993
same,composite z-score,[10],-0.458
CCC(CC)C(O)C1C=CC2C(=O)NC(=O)C2N1Nc1ccc(Cl)cc1Cl (stereo not given),composite z-score,[1],0.0146
same,z-score,[2],-0.776 (inactive)
same,z-score,[3],0.34 (inactive)
same,z-score,[4],0.243 (inactive)
same,z-score,[5],-0.273 (inactive)
same,composite z-score,[6],0.673
same,composite z-score,[7],0.225
same,composite z-score,[8],-0.167
same,composite z-score,[9],0.418
same,composite z-score,[10],0.463
